# PubChem BioAssay AID1159580 (chemical genetic matrix, 2015)
# Hit rate of the full screen: of about 5,500 compounds, about 2,000 (36%) were called active. Inconclusive results (about 18%) are left out. This is one part of the list. Unmarked numbers belong to inactive results. Cut-off read from the data, not from the text of the source: active = normalized growth mostly below about 0.91 (no sharp cut-off); inconclusive = no clear call, values can overlap the other calls; inactive = mostly above about 0.92.
# Assay: chemical genetic growth profiling, strain panel (AID 1159580);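 note: tested at 20 µM; growth read once vehicle control cultures reached saturation at 30 °C; 1 = growth at the plate median or of vehicle wells; lower values mean less growth of the strain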
# Conditions: S. cerevisiae deletion strains, growth OD
# [1] = locus YHR030C, strain SLT2, active compounds read low
# [2] = locus YHR079C, strain IRE1, active compounds read low
# [3] = locus YJL095W, strain BCK1, active compounds read low
# [4] = locus YJR066W, strain TOR1, active compounds read low
# [5] = locus YLR113W, strain HOG1, active compounds read low
# [6] = locus YNL183C, strain NPR1, active compounds read low
# [7] = locus YOR231W, strain MKK1, active compounds read low
# [8] = locus YPL256C, strain CLN2, active compounds read low
smiles,measurement,setting,value
CC(=O)OCC(=O)[C@@]1(O)CCC2C3CCC4=CC(=O)C=C[C@]4(C)[C@@]3(F)[C@@H](O)C[C@@]21C (stereo partly drawn),normalized growth,[1],1.07
same,normalized growth,[2],1.07
same,normalized growth,[3],1.01
same,normalized growth,[4],1
same,normalized growth,[5],0.999
same,normalized growth,[6],0.993
same,normalized growth,[7],1.05
same,normalized growth,[8],1.06
CC(/C=C/c1ccccc1)=N/OC(=O)c1ccccc1Cl,normalized growth,"locus YAR019C, strain CDC15, active compounds read low",0.967
same,normalized growth,"locus YBL105C, strain PKC1, active compounds read low",0.97
same,normalized growth,"locus YBR135W, strain CKS1, active compounds read low",0.974
same,normalized growth,"locus YBR136W, strain MEC1, active compounds read low",0.969
same,normalized growth,"locus YBR160W, strain CDC28, active compounds read low",0.97
same,normalized growth,"locus YDL017W, strain CDC7, active compounds read low",0.976
same,normalized growth,"locus YDL028C, strain MPS1, active compounds read low",0.981
same,normalized growth,"locus YDL101C, strain DUN1, active compounds read low",0.976
same,normalized growth,"locus YDL108W, strain KIN28, active compounds read low",0.982
same,normalized growth,"locus YDL132W, strain cdc53, active compounds read low",0.978
same,normalized growth,"locus YDL214C, strain PRR2, active compounds read low",0.902
same,normalized growth,"locus YDR052C, strain DBF4, active compounds read low",0.981
same,normalized growth,"locus YDR054C, strain cdc34, active compounds read low",0.96
same,normalized growth,"locus YDR226W, strain ADK1, active compounds read low",0.979
same,normalized growth,"locus YDR477W, strain SNF1, active compounds read low",0.911
same,normalized growth,"locus YER123W, strain YCK3, active compounds read low",0.876
same,normalized growth,"locus YER133W, strain GLC7, active compounds read low",0.917
same,normalized growth,"locus YFL009W, strain cdc4, active compounds read low",0.974
same,normalized growth,"locus YFL029C, strain CAK1, active compounds read low",0.969
same,normalized growth,"locus YFR003C, strain YPI1, active compounds read low",0.97
same,normalized growth,"locus YFR019W, strain FAB1, active compounds read low",0.936
same,normalized growth,"locus YFR028C, strain CDC14, active compounds read low",0.969
same,normalized growth,"locus YGR040W, strain KSS1, active compounds read low",0.887
same,normalized growth,"locus YGR052W, strain FMP48, active compounds read low",0.949
same,normalized growth,"locus YGR092W, strain DBF2, active compounds read low",0.874
same,normalized growth,[1],0.899
same,normalized growth,[2],0.888
same,normalized growth,"locus YHR082C, strain KSP1, active compounds read low",0.96
same,normalized growth,"locus YHR205W, strain SCH9, active compounds read low",0.864
same,normalized growth,"locus YIL147C, strain SLN1, active compounds read low",0.974
same,normalized growth,[3],0.903
same,normalized growth,"locus YJL128C, strain PBS2, active compounds read low",0.955
same,normalized growth,"locus YJL157C, strain FAR1, active compounds read low",0.879
same,normalized growth,"locus YJR016C, strain ILV3, active compounds read low",0.978
same,normalized growth,"locus YJR066W, strain TOR1 (second series), active compounds read low",0.795
same,normalized growth,[4],0.963
same,normalized growth,"locus YKL048C, strain ELM1, active compounds read low",0.936
same,normalized growth,"locus YKL067W, strain YNK1, active compounds read low",0.907
same,normalized growth,"locus YKL101W, strain HSL1, active compounds read low",0.902
same,normalized growth,"locus YKL193C, strain SDS22, active compounds read low",0.974
same,normalized growth,"locus YKL203C, strain TOR2, active compounds read low",0.954
same,normalized growth,[5],0.734 (active)
same,normalized growth,"locus YLR133W, strain CKI1, active compounds read low",0.896
same,normalized growth,"locus YLR403W, strain SFP1, active compounds read low",0.86
same,normalized growth,"locus YML070W, strain DAK1, active compounds read low",0.849
same,normalized growth,"locus YMR001C, strain CDC5, active compounds read low",0.97
same,normalized growth,"locus YMR205C, strain PFK2 (second series), active compounds read low",0.917
same,normalized growth,"locus YMR277W, strain FCP1, active compounds read low",0.966
same,normalized growth,"locus YNL006W, strain LST8, active compounds read low",0.984
same,normalized growth,"locus YNL020C, strain ARK1, active compounds read low",0.905
same,normalized growth,"locus YNL161W, strain CBK1, active compounds read low",0.968
same,normalized growth,[6],0.903
same,normalized growth,"locus YNL207W, strain RIO2, active compounds read low",0.965
same,normalized growth,"locus YNL222W, strain SSU72, active compounds read low",0.984
same,normalized growth,"locus YNL307C, strain MCK1 (second series), active compounds read low",0.899
same,normalized growth,"locus YOL078W, strain AVO1, active compounds read low",0.975
same,normalized growth,"locus YOL136C, strain PFK27, active compounds read low",0.849
same,normalized growth,"locus YOR061W, strain CKA2, active compounds read low",0.9
same,normalized growth,"locus YOR119C, strain RIO1, active compounds read low",0.961
same,normalized growth,[7],0.84
same,normalized growth,"locus YOR329C, strain SCD5, active compounds read low",0.974
same,normalized growth,"locus YPL031C, strain PHO85, active compounds read low",0.909
same,normalized growth,"locus YPL153C, strain RAD53, active compounds read low",0.896
same,normalized growth,"locus YPL204W, strain HRR25, active compounds read low",0.897
same,normalized growth,"locus YPL209C, strain IPL1, active compounds read low",0.966
same,normalized growth,[8],0.806 (active)
same,normalized growth,"locus YPR025C, strain CCL1, active compounds read low",0.977
same,normalized growth,"locus YPR106W, strain ISR1, active compounds read low",0.964
same,normalized growth,"locus YPR111W, strain DBF20, active compounds read low",0.961
same,normalized growth,"strain NNK1, active compounds read low",0.963
same,normalized growth,"strain TSCII, active compounds read low",0.961
O=C(/C=C/C(=O)Oc1ccccc1C(=O)O)Oc1ccccc1C(=O)O,normalized growth,"locus YAL021C, strain ccr4, active compounds read low",0.961
same,normalized growth,"locus YAL026C, strain drs2, active compounds read low",0.988
same,normalized growth,"locus YAL030W, strain snc1, active compounds read low",0.992
same,normalized growth,"locus YBL061C, strain skt5, active compounds read low",0.983
same,normalized growth,"locus YBR009C, strain hhf1, active compounds read low",0.991
same,normalized growth,"locus YBR023C, strain chs3, active compounds read low",0.994
same,normalized growth,"locus YBR171W, strain sec66, active compounds read low",0.962
same,normalized growth,"locus YBR231C, strain swc5, active compounds read low",0.984
same,normalized growth,"locus YBR279W, strain paf1, active compounds read low",0.978
same,normalized growth,"locus YCL011C, strain gbp2, active compounds read low",0.989
same,normalized growth,"locus YCL016C, strain dcc1, active compounds read low",0.971
same,normalized growth,"locus YCL061C, strain MRC1, active compounds read low",0.995
same,normalized growth,"locus YCL069W, strain vba3, active compounds read low",0.99
same,normalized growth,"locus YCR088W, strain abp1, active compounds read low",0.987
same,normalized growth,"locus YDL005C, strain med2, active compounds read low",0.976
same,normalized growth,"locus YDL040C, strain nat1, active compounds read low",0.992
same,normalized growth,"locus YDR001C, strain nth1, active compounds read low",0.972
same,normalized growth,"locus YDR069C, strain doa4, active compounds read low",0.98
same,normalized growth,"locus YDR137W, strain rgp1, active compounds read low",0.969
same,normalized growth,"locus YDR159W, strain sac3, active compounds read low",0.971
same,normalized growth,"locus YDR195W, strain ref2",0.976
same,normalized growth,"locus YDR297W, strain sur2, active compounds read low",0.987
same,normalized growth,"locus YDR334W, strain swr1, active compounds read low",0.99
same,normalized growth,"locus YDR335W, strain msn5, active compounds read low",0.986
same,normalized growth,"locus YDR392W, strain spt3, active compounds read low",0.995
same,normalized growth,"locus YEL003W, strain gim4, active compounds read low",0.995
same,normalized growth,"locus YEL037C, strain rad23, active compounds read low",0.998
same,normalized growth,"locus YEL061C, strain CIN8 (second series), active compounds read low",0.981
same,normalized growth,"locus YER015W, strain faa2, active compounds read low",0.992
same,normalized growth,"locus YER016W, strain bim1, active compounds read low",0.971
same,normalized growth,"locus YER111C, strain swi4, active compounds read low",0.975
same,normalized growth,"locus YER155C, strain BEM2 (second series), active compounds read low",0.998
same,normalized growth,"locus YFR010W, strain ubp6, active compounds read low",0.991
same,normalized growth,"locus YGL167C, strain pmr1, active compounds read low",0.976
same,normalized growth,"locus YGL173C, strain kem1, active compounds read low",1
same,normalized growth,"locus YGL227W, strain vid30, active compounds read low",0.962
same,normalized growth,"locus YGL240W, strain doc1, active compounds read low",0.984
same,normalized growth,"locus YGL253W, strain hxk2, active compounds read low",0.995
same,normalized growth,"locus YHR013C, strain ard1, active compounds read low",0.984
same,normalized growth,"locus YHR027C, strain rpn1, active compounds read low",0.979
same,normalized growth,[1],1.01
same,normalized growth,[2],1.02
same,normalized growth,"locus YHR142W, strain chs7, active compounds read low",0.974
same,normalized growth,"locus YJL092W, strain hpr5, active compounds read low",0.989
same,normalized growth,"locus YJL095W, strain BCK1 (second series), active compounds read low",0.992
same,normalized growth,[3],1.02
same,normalized growth,"locus YJL115W, strain asf1, active compounds read low",0.968
same,normalized growth,"locus YJL129C, strain trk1, active compounds read low",0.964
same,normalized growth,"locus YJL154C, strain vps35, active compounds read low",0.996
same,normalized growth,"locus YJL164C, strain tpk1, active compounds read low",0.99
same,normalized growth,"locus YJL166W, strain qcr8, active compounds read low",0.997
same,normalized growth,[4],0.975
same,normalized growth,"locus YKL160W, strain elf1, active compounds read low",0.981
same,normalized growth,"locus YKR026C, strain gcn3, active compounds read low",0.968
same,normalized growth,"locus YKR091W, strain srl3, active compounds read low",0.978
same,normalized growth,"locus YLL001W, strain dnm1, active compounds read low",0.999
same,normalized growth,"locus YLL026W, active compounds read low",0.961
same,normalized growth,"locus YLL041C, strain sdh2, active compounds read low",0.987
same,normalized growth,"locus YLR027C, strain aat2, active compounds read low",0.985
same,normalized growth,[5],0.987
same,normalized growth,"locus YLR221C, strain rsa3, active compounds read low",1
same,normalized growth,"locus YLR258W, strain gsy2, active compounds read low",0.988
same,normalized growth,"locus YLR262C, strain YPT6 (second series), active compounds read low",0.996
same,normalized growth,"locus YLR320W, strain mms22, active compounds read low",1.01
same,normalized growth,"locus YLR342W, strain FKS1, active compounds read low",0.983
same,normalized growth,"locus YLR357W, strain rsc2, active compounds read low",0.987
same,normalized growth,"locus YLR370C, strain arc18, active compounds read low",0.994
same,normalized growth,"locus YLR384C, strain iki3, active compounds read low",0.976
same,normalized growth,"locus YML120C, strain ndi1, active compounds read low",0.974
same,normalized growth,"locus YMR058W, strain fet3, active compounds read low",0.984
same,normalized growth,"locus YMR125W, strain sto1, active compounds read low",0.967
same,normalized growth,"locus YMR129W, active compounds read low",0.973
same,normalized growth,"locus YMR205C, strain PFK2, active compounds read low",0.964
same,normalized growth,"locus YMR231W, strain pep5, active compounds read low",0.979
same,normalized growth,"locus YNL071W, strain lat1, active compounds read low",1
same,normalized growth,[6],0.976
same,normalized growth,"locus YNL209W, strain ssb2, active compounds read low",0.971
same,normalized growth,"locus YNL248C, strain rpa49, active compounds read low",0.985
same,normalized growth,"locus YNL322C, strain KRE1 (second series), active compounds read low",0.93
same,normalized growth,"locus YNR049C, strain mso1, active compounds read low",0.985
same,normalized growth,"locus YOR001W, strain rrp6, active compounds read low",1
same,normalized growth,"locus YOR070C, strain gyp1, active compounds read low",0.978
same,normalized growth,"locus YOR080W, strain dia2, active compounds read low",0.98
same,normalized growth,"locus YOR083W, strain WHI5, active compounds read low",0.935
same,normalized growth,"locus YOR106W, strain vam3, active compounds read low",0.953
same,normalized growth,[7],1.01
same,normalized growth,"locus YOR265W, strain rbl2, active compounds read low",0.979
same,normalized growth,"locus YOR270C, strain vph1, active compounds read low",1.02
same,normalized growth,"locus YOR290C, strain snf2, active compounds read low",0.98
same,normalized growth,"locus YPL051W, strain arl3, active compounds read low",0.984
same,normalized growth,"locus YPL078C, strain atp4, active compounds read low",0.984
same,normalized growth,"locus YPL106C, strain sse1, active compounds read low",0.973
same,normalized growth,"locus YPL240C, strain hsp82, active compounds read low",0.968
same,normalized growth,[8],1
